PMC7819943, “Rice protein-binding microarrays: a tool to detect cis-acting elements near promoter regions in rice”
Over roughly 35,000 sequences, “fluorescence intensity (a.u.)” has its median near 10,000; the highest 2% begin near 52,000. The full list was thinned out, with the highest values kept by preference.

Target: T1, OsWOX13 (Oryza sativa, UniProt Q5QMM3 1-267)
T1 sequence: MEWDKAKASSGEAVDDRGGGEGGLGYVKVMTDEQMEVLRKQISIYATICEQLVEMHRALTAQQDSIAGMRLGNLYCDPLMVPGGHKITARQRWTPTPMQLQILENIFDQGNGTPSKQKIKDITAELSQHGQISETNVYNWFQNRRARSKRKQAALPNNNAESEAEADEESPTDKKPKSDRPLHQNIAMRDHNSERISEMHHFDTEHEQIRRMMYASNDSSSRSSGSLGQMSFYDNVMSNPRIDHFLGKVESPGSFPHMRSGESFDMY
Experiment: protein-binding microarray (RPBM); PBS, 2% BSA, 51.3 ng/ul salmon testes DNA, 50 uM zinc acetate, 200 nM TF, 25 C, 1 h; high values mean tight binding
Conditions: protein: recombinant; tags: N-terminal polyhistidine and DsRed monomer fusion (pET32a); label: CyDye5-dUTP incorporated in the synthesized complementary strand; 3' TTTTT single-stranded linker to array surface; dsDNA, one strand shown
Method in brief: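 Transcription factors, each fused N-terminally to a polyhistidine tag and DsRed, were expressed in E. coli BL21-CodonPlus and purified on Ni–NTA. A custom Agilent array was made double-stranded by primer extension with Cy5-dUTP and blocked with 2% BSA. It was incubated with 200 nM protein in PBS, 2% BSA, salmon testes DNA and 50 µM zinc acetate at 25 °C for 1 h, then washed. The binding signal is per-feature fluorescence intensity (arbitrary units) read on an Axon 4000B scanner.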

Row | Sequence | binding signal
1 | CTTTAGTCTCTGACACTAATTTAGAGTATTAAATATAGACCGGAGTCACCTAGTGCAG | 3810 fluorescence intensity (a.u.)
2 | ATATGATTAAACTCAAGTATAGTTGAGGGACGTAAATTGGCGGAGTCACCTAGTGCAG | 19700 fluorescence intensity (a.u.)
3 | CCAAATTACAACAAATATAATTTTACTTAATCCAAAGTAACGGAGTCACCTAGTGCAG | 8310 fluorescence intensity (a.u.)
4 | GTTTAATGATAAATCTAGTAATATTAATTTTACATGATTGCGGAGTCACCTAGTGCAG | 25600 fluorescence intensity (a.u.)
5 | GGTTGTTAGCACATGATTAATTGTATTAAAACAACTTAAACGGAGTCACCTAGTGCAG | 3580 fluorescence intensity (a.u.)
6 | ATTAATCCATAATTAGCAAATGTTTACTGTAGCATCACATCGGAGTCACCTAGTGCAG | 13800 fluorescence intensity (a.u.)
7 | AGTTTGGATTTTGGTTGAAATTGAAGATAATGTGACTGAACGGAGTCACCTAGTGCAG | 3240 fluorescence intensity (a.u.)
8 | ATTTGAAATTTAAATTTTAGCTTTTGCTTTAGTTTATTTGCGGAGTCACCTAGTGCAG | 8720 fluorescence intensity (a.u.)
9 | CATAATTGCTGATATTTTGTCTTTGGAGTTTGATCCATGGCGGAGTCACCTAGTGCAG | 44200 fluorescence intensity (a.u.)
10 | CAACCAATAAATTAGAACTCCATCTCGATCATGGTGTTATCGGAGTCACCTAGTGCAG | 4370 fluorescence intensity (a.u.)
11 | GTAAATTGATTTGTATATGGCCATTTCCAACCCAAAACACCGGAGTCACCTAGTGCAG | 56300 fluorescence intensity (a.u.)
12 | TCGAAAATTGGTTTTGTTAATATACTAGGACTGATTTCAGCGGAGTCACCTAGTGCAG | 6190 fluorescence intensity (a.u.)
13 | AATTAAATTAGAGTATTCAGTTTGTATATAGTACATTTGTCGGAGTCACCTAGTGCAG | 14000 fluorescence intensity (a.u.)
14 | TGGAGGGATTTGATTTGGAAAGGATTTGGATTCGGGATTGCGGAGTCACCTAGTGCAG | 3870 fluorescence intensity (a.u.)
15 | ACCCCGAGCTGATTATCTCTGAACGTACGATCAAGCCGTCCGGAGTCACCTAGTGCAG | 6180 fluorescence intensity (a.u.)
16 | GCTTGATTGCCACACAAATTTTGACAATACGACCCTTTACCGGAGTCACCTAGTGCAG | 42900 fluorescence intensity (a.u.)
17 | TTTAGACAGTAATTAAAGTCGAATTACATTGCATTGTTCGCGGAGTCACCTAGTGCAG | 40300 fluorescence intensity (a.u.)
18 | TCTTAATTGAAAGAGTTTTCATCATGTCTTTCAGTCACCACGGAGTCACCTAGTGCAG | 53900 fluorescence intensity (a.u.)
19 | AAATAATGTACAAAAGGTGATAGATGAAACAATAAAGTAGCGGAGTCACCTAGTGCAG | 4460 fluorescence intensity (a.u.)
20 | AAATCAATTACTAGTGCGCGGTTTGTTGAGGAAAAGGCAACGGAGTCACCTAGTGCAG | 6960 fluorescence intensity (a.u.)
21 | CAAAACGAAATTGATAGATCTTAATGAGTTGTACAACTTTCGGAGTCACCTAGTGCAG | 20400 fluorescence intensity (a.u.)
22 | TTGTTGTTATTTAATAAATTAGGAGATCAAATATGTTATTCGGAGTCACCTAGTGCAG | 3300 fluorescence intensity (a.u.)
23 | GAGCAGATGATTAGTGAAGGTGTAACCCCTAACATCGTTACGGAGTCACCTAGTGCAG | 12900 fluorescence intensity (a.u.)

Row | Sequence | binding signal
24 | AAAATCAAGATTGATGTGGTTTCACCCCAACACAAGAAAACGGAGTCACCTAGTGCAG | 8050 fluorescence intensity (a.u.)
25 | TGAAATAATTAATTAAATTATCATTAAGCCCCAAACCGAGCGGAGTCACCTAGTGCAG | 57300 fluorescence intensity (a.u.)
26 | TCCATTTATCCCGATAATTTGTACTACATTTGTATAGGCCCGGAGTCACCTAGTGCAG | 5670 fluorescence intensity (a.u.)
27 | TGTTGGTTAAGTAATTAATTAAGTCTTGGCTATTGGCGATCGGAGTCACCTAGTGCAG | 13500 fluorescence intensity (a.u.)
28 | TTAATTGGATATATGATGTTGCAAATTTGCCTATTCAGAACGGAGTCACCTAGTGCAG | 27000 fluorescence intensity (a.u.)
29 | CCGGGTGATTGGCATGAATCTGAATGGCTGAATCCTGATGCGGAGTCACCTAGTGCAG | 53400 fluorescence intensity (a.u.)
30 | CCTAATTACGCCATGATTTGATAATATGATGCTACAATAACGGAGTCACCTAGTGCAG | 39600 fluorescence intensity (a.u.)
31 | GAGCAAAACAATAATTAAATATATTTTGATAATAAATTTGCGGAGTCACCTAGTGCAG | 3560 fluorescence intensity (a.u.)
32 | ATTTGATTTTCTGTCTTTTCTTCAACTCGATTTTGTTAAACGGAGTCACCTAGTGCAG | 8770 fluorescence intensity (a.u.)
33 | TTGAATGACTACGAATTTGTTTAAATATTTGCATTCCATCCGGAGTCACCTAGTGCAG | 7180 fluorescence intensity (a.u.)
34 | ATGGGAGGTGAGATTGGGATTGGGAAATAAATGAATGGCTCGGAGTCACCTAGTGCAG | 5250 fluorescence intensity (a.u.)
35 | TGCCCCAATGATTTTGTACCACAGACCAGCTCAAGTTGCCCGGAGTCACCTAGTGCAG | 4400 fluorescence intensity (a.u.)
36 | ATTAATTATCAGTGAGCACAAGCCTGGCATGTAAATCATGCGGAGTCACCTAGTGCAG | 24800 fluorescence intensity (a.u.)
37 | ACTTTTCAGTTACATCATCTCTAATTTCAATTGAAATCCACGGAGTCACCTAGTGCAG | 7120 fluorescence intensity (a.u.)
38 | AATCATTTTCAGTTACAAATTAAATGGTGTTTCAATAGCTCGGAGTCACCTAGTGCAG | 6090 fluorescence intensity (a.u.)
39 | AGAATATGATTTTAAAATTAATTTTAGGGGAGGGTTTTACCGGAGTCACCTAGTGCAG | 26000 fluorescence intensity (a.u.)
40 | ATTTTAAATTTATTATATGATGATTAATTTGGGAATGAGGCGGAGTCACCTAGTGCAG | 28400 fluorescence intensity (a.u.)
41 | GATGCCATCTAATTTTAAATGATGATGTGGAGAAGAGAGTCGGAGTCACCTAGTGCAG | 7100 fluorescence intensity (a.u.)
42 | ATTTAATTAATATGTTAATGAGCTAATCCGTTTTCGGGACCGGAGTCACCTAGTGCAG | 52300 fluorescence intensity (a.u.)
43 | TTATGACCGGTTTTGATTAGTTAAGAGACGCCAGATATCTCGGAGTCACCTAGTGCAG | 14300 fluorescence intensity (a.u.)
44 | CATTGATGACACAAAATAGTAGCAACTAAACAAACCAGAACGGAGTCACCTAGTGCAG | 6690 fluorescence intensity (a.u.)
45 | ATTTGTATAATTGGAACCATGCCATTCCAACACAACAAAACGGAGTCACCTAGTGCAG | 6320 fluorescence intensity (a.u.)
46 | TTAATTAATAATATGTTAATGATTTTCTCATCTTACCTTACGGAGTCACCTAGTGCAG | 13400 fluorescence intensity (a.u.)
